PubChem BioAssay (EPA / NIEHS)
Records with an inconclusive call do not appear. The source made the active and inactive calls. Rule for the calls, unless noted: active = hit-call score of the fitted dose curve at least 0.9, where 1 is the maximum; inactive = score below 0.9.

Legend:
[1] = biological target: Estrogen receptor (Homo sapiens) (UniProt P03372); assay: CCTE_Deisenroth_AIME_384WELL_LUC_Shift: CCTE's 384-well Estrogen Receptor Transactivation Assay with AIME metabolic competence data shift (ERTA luciferase; difference in metabolism positive and negative), Deisenroth Lab (AID 2284041);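 note: shift is response with S9 minus without S9 so positive means metabolism raised ER signal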
Summary of the method: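 Here, parent compounds undergo 2 h phase I metabolism by PB/BNF-induced rat S9 before 24 h transactivation in VM7Luc4E2 cells; the curve models S9-positive minus S9-negative response over a 10-point series.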

[2] = CCTE_Shafer_MEA_acute_AB: CCTE's Alamar Blue Assay for Cytotoxicity in the Neural Acute Assay, Shafer Lab (AID 2284069; active = hit-call score of the fitted dose curve at least 0.9, where 1 is the maximum;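 note: active compounds lower the viability signal compared with DMSO wells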)
Summary of the method: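 Read-out: resazurin fluorescence (ex 544, em 590 nm) after CTB reagent at 1:6 dilution in fresh media. Cells: primary rat cortical neuron networks, DIV 13 or 15, chemically exposed on MEA plates; DMSO as negative control/baseline.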

[3] = CCTE_Shafer_MEA_acute_LDH: CCTE's Lactate Dehydrogenase Assay for Cytotoxicity in the Neural Acute Assay, Shafer Lab (AID 2284086; active = hit-call score of the fitted dose curve at least 0.9, where 1 is the maximum;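 note: active means LDH release rises above DMSO vehicle level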)
Summary of the method: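 Primary rat cortical neurons on 48-well MEA plates, treated on day 13 or 15 post-plating. After the 40-min recording with compound, medium LDH release was read by absorbance at 490 nm. Gain of signal was fitted against DMSO negative control.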

[4] = CCTE_Shafer_MEA_dev_burst_rate: CCTE's Neural Network Formation Assay for Burst Rate, Shafer Lab (AID 2284042)
Summary of the method: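 Rat primary cortical cultures on PEI/laminin MEA; compound from plating, re-dosed at DIV 5, 9 media change. Single-electrode bursts/recording length, well mean of active electrodes; AUC over DIV 5–12 recordings; loss-of-signal vs DMSO.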

[5] = CCTE_Shafer_MEA_dev_bursting_electrodes_number: CCTE's Neural Network Formation Assay for Number of Bursting Electrodes, Shafer Lab (AID 2284043; active = hit-call score of the fitted dose curve at least 0.9, where 1 is the maximum;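 for AC50: potency is for loss of bursting electrodes relative to DMSO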)
Summary of the method: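 Primary rat cortical neurons were cultured on PEI-coated 48-well MEA plates (16 electrodes/well) and exposed from plating through day 12, with compound renewed at feeds on DIV 5 and 9. Electrodes bursting ≥1 per 2 min were counted on DIV 5, 7, 9, 12; trapezoidal AUC taken.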

[6] = CCTE_Shafer_MEA_dev_per_burst_interspike_interval: CCTE's Neural Network Formation Assay for Burst Interspike Interval, Shafer Lab (AID 2284044);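 note: mean spike spacing inside bursts as AUC over recordings on days 5 7 9 12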
Summary of the method: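 Primary rat cortical neurons on 48-well MEA plates, exposed from day 0 through day 12, treatment renewed at DIV 5 and 9. Within-burst interspike interval recorded days 5, 7, 9, 12, well-averaged, summarised as AUC; negative fit versus DMSO.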

[7] = CCTE_Shafer_MEA_dev_burst_duration_mean: CCTE's Neural Network Formation Assay for Mean Burst Duration, Shafer Lab (AID 2284045)
Summary of the method: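 Primary rat cortical neurons on PEI-coated 16-electrode MEA wells, exposed from plating through day 12 with compound renewed at DIV 5 and 9; spontaneous activity recorded days 5, 7, 9, 12. Well-mean burst duration collapsed as trapezoidal AUC, fitted for loss versus DMSO.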

[8] = CCTE_Shafer_MEA_dev_interburst_interval_mean: CCTE's Neural Network Formation Assay for Mean Interburst Interval, Shafer Lab (AID 2284046);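 note: well-mean interburst interval of bursting electrodes as AUC over four recording days; curve fitted for decrease in interburst interval relative to DMSO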
Summary of the method: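 Rat cortical neurons, 1.5 x 10^5 cells/well, 48-well MEA; compound from day 0 through DIV 12, media and treatment renewed DIV 5/9. Recordings DIV 5, 7, 9, 12; well-mean interburst interval → trapezoidal AUC, loss direction vs DMSO.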

[9] = CCTE_Shafer_MEA_dev_inter_network_spike_interval_mean: CCTE's Neural Network Formation Assay for Mean Inter-network Spike Interval, Shafer Lab (AID 2284047)
Summary of the method: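 Primary rat cortical neurons on PEI-coated 48-well MEAs (16 electrodes/well) were exposed from plating day 0 to DIV 12, with dosing renewed at DIV 5 and 9. Recordings at DIV 5, 7, 9, 12 were collapsed by trapezoidal AUC, loss-of-signal fit vs DMSO.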

[10] = CCTE_Shafer_MEA_dev_network_spike_number: CCTE's Neural Network Formation Assay for Number of Network Spikes, Shafer Lab (AID 2284048);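 note: synchronized bursts across electrodes counted on days 5 7 9 12 and integrated as AUC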;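 for AC50: fit as a loss of signal meaning fewer network spikes than DMSO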
Summary of the method: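 Primary rat cortical neurons were seeded at 1.5 x 10^5 cells/well on PEI-coated 16-electrode MEA wells with laminin, exposed from plating day 0, compound renewed at DIV 5 and 9. Network spikes were recorded on days 5, 7, 9, 12 and summarized as trapezoidal AUC versus DMSO.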

[11] = CCTE_Shafer_MEA_dev_network_spike_peak: CCTE's Neural Network Formation Assay for Mean Number of Electrodes in Network Spike, Shafer Lab (AID 2284049);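 for AC50: fitted for loss of signal meaning fewer electrodes in network spikes than DMSO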
Summary of the method: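 Continuous 12-day exposure of rat cortical cultures, starting at plating, on MEA plates. Endpoint: electrodes participating in network-spike peaks, AUC across DIV 5–12, DMSO as negative control.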

[12] = CCTE_Shafer_MEA_dev_spike_duration_mean: CCTE's Neural Network Formation Assay for Mean Spike Duration, Shafer Lab (AID 2284051);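 note: mean network spike duration pooled as area under curve over DIV 5 to 12 recordings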;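 for AC50: potency for a decrease in mean network spike duration versus DMSO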
Summary of the method: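 Rat cortical primary cultures, 48-well MEA (16 electrodes/well); compound from plating, renewed DIV 5, 9. Network spike duration (AxIS adaptive detector) recorded DIV 5/7/9/12, combined as trapezoidal AUC; loss direction vs DMSO.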

[13] = CCTE_Shafer_MEA_dev_network_spike_duration_std: CCTE's Neural Network Formation Assay for Standard Deviation of Network Spike Duration, Shafer Lab (AID 2284052);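 note: area under curve of spike duration SD across recording days 5 to 12; hits are decreases in network spike duration SD versus DMSO vehicle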
Summary of the method: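 Rat cortical cultures, 1.5 x 10^5 cells/well, exposed continuously from plating to DIV 12 with media/compound renewal at DIV 5, 9. Spontaneous activity recorded DIV 5/7/9/12, AxIS adaptive spike detector; AUC across days; negative direction vs DMSO.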

[14] = CCTE_Shafer_MEA_dev_per_network_spike_spike_number_mean: CCTE's Neural Network Formation Assay for Mean Number of Spikes in a Network Spike, Shafer Lab (AID 2284053);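 for AC50: fitted as decrease in spikes per network spike relative to DMSO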
Summary of the method: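 Rat cortical primary cultures on 48-well MEA; compound from day 0, re-dosed with full media change DIV 5, 9. Recorded DIV 5, 7, 9, 12; spikes in 0.05 s window at network-spike peak ÷ total network spikes; AUC; loss vs DMSO.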

[15] = CCTE_Shafer_MEA_dev_per_network_spike_spike_percent: CCTE's Neural Network Formation Assay for Percent of Spikes in a Network Spike, Shafer Lab (AID 2284054)
Summary of the method: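 Primary rat cortical neurons on 16-electrode MEA wells (PEI-coated, laminin at plating), exposed from day 0 with renewal at DIV 5 and 9; spikes within 0.05 s of network-spike peaks over total spikes, AUC across days 5, 7, 9, 12.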

[16] = CCTE_Shafer_MEA_dev_LDH: CCTE's Lactate Dehydrogenase Assay for Cytotoxicity in the Neural Network Formation Assay, Shafer Lab (AID 2284068; active = hit-call score of the fitted dose curve at least 0.9, where 1 is the maximum;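 note: exposure for twelve days from plating with re-dosing on DIV 5 and 9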)
Summary of the method: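 Rat cortical primary neurons, MEA culture; dosing day 0–12, full medium plus compound exchange DIV 5, 9. Read-out: LDH enzyme activity, spectrophotometric. DMSO = negative control/baseline; signal loss → cytotoxicity.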

[17] = CCTE_Shafer_MEA_dev_AB: CCTE's Alamar Blue Assay for Cytotoxicity in the Neural Network Formation Assay, Shafer Lab (AID 2284083; active = hit-call score of the fitted dose curve at least 0.9, where 1 is the maximum;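 note: resazurin reduction fluorescence as viability of cultured neurons; twelve days of exposure from plating with re-dosing on DIV 5 and 9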)
Summary of the method: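 Rat cortical primary cultures, 1.5 x 10^5 cells/well on MEA; continuous compound exposure over 12 days of network development, re-dosed with full medium change DIV 5 and 9. Alamar Blue fluorescence; loss of signal = cytotoxicity vs DMSO baseline.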

[18] = CCTE_Shafer_MEA_dev_mutual_information_norm: CCTE's Neural Network Formation Assay for Mutual Information Normalization, Shafer Lab (AID 2284091);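 for AC50: mutual information between electrodes summarised as area under curve across four recording days; potency is for a decrease in mutual information relative to DMSO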
Summary of the method: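 Rat cortical cultures, 48-well MEA, continuous exposure DIV 0–12 with full media/compound change DIV 5 and 9. Readout: inter-electrode mutual information, AxIS adaptive spike detection; AUC across DIV 5/7/9/12 recordings; DMSO baseline, negative fitting direction.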

[19] = CCTE_Shafer_MEA_dev_correlation_coefficient_mean: CCTE's Neural Network Formation Assay for Mean Correlation Coefficient, Shafer Lab (AID 2284093);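 for AC50: well mean pairwise spike train correlation integrated as AUC over recording days 5 to 12; potency fitted for loss of correlation relative to DMSO vehicle wells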
Summary of the method: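 Rat cortical cultures, 1.5 x 10^5 cells/well, dosed from day 0 for 12 days. Spontaneous spikes recorded DIV 5/7/9/12; electrode-pair correlation coefficients averaged, AUC taken. Fit in loss direction vs DMSO.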

[20] = tested on: DIO3 (gene 1735); assay: CCTE_GLTED_hDIO3: CCTE's human Deiodinase 3 (DIO3) Inhibition Assay, Great Lakes Toxicology and Ecology Division (GLTED) Lab (AID 2284055; active = hit-call score of the fitted dose curve at least 0.9, where 1 is the maximum;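 note: potency is for inhibition seen as loss of released iodide signal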)
Summary of the method: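 Cell-free assay with human DIO3 enzyme produced by adenovirus expression; enzyme incubated with test chemical for 3 hours. Liberated iodide then measured by Sandell-Kolthoff absorbance; loss of signal versus DMSO baseline indicates inhibition, run in triplicate.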

Measured: AC50

Chain of Estrogen receptor (Homo sapiens) (P03372 whole entry, looked up): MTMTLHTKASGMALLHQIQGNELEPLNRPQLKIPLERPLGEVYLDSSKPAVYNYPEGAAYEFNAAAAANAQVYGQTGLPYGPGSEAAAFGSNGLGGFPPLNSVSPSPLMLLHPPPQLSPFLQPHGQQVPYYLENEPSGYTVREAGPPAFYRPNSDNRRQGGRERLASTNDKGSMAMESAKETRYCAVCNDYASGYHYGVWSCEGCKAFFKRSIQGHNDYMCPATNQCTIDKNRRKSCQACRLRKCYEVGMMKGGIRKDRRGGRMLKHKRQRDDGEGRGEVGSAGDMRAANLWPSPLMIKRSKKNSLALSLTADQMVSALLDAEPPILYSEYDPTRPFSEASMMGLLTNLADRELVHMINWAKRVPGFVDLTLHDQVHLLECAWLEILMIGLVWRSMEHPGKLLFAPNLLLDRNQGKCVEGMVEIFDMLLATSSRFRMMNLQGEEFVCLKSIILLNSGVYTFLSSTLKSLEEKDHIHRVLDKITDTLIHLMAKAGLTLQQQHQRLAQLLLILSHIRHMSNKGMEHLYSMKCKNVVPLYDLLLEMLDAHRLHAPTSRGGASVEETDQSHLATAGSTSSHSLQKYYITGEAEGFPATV

O=c1[nH]sc2ccccc12
inactive: [1] | [2] | [3]

CN1C(=O)CC[C@H]1c1cccnc1
inactive: [4] | [5] | [6] | [7] | [8] | [9] | [10] | [11] | [12] | [13] | [14] | [15] | [16] | [2] | [17] | [18] | [19]

COCC(C)OCC(C)OCC(C)O (stereo unspecified)
inactive: [1]

CCCCCCCCOC(=O)c1cc(O)c(O)c(O)c1
active: [20] 76.5 µM
inactive: [1] | [2] | [3]

CC(C)(c1cc(Br)c(O)c(Br)c1)c1cc(Br)c(O)c(Br)c1
inactive: [4] | [5] | [6] | [7] | [8] | [9] | [10] | [11] | [12] | [13] | [14] | [15] | [16] | [2] | [18] | [19]
active: [20] 37.8 µM

Cc1c2ccccc2c(C)c2c1ccc1ccccc12
inactive: [1] | [2] | [3]

CCCOC(=O)c1cc(O)c(O)c(O)c1
inactive: [1]

CCCCCCCCCCCO
active: [20] 152 µM
inactive: [1]

CCN(CC)C(=O)c1cc(S(=O)(=O)Cc2ccccc2)c(N2CCC(c3ccccc3)CC2)cc1N(CC)CCN(C)C
inactive: [1] | [2] | [3]
active: [20] 53.4 µM

Cc1oc2c(NC(=O)c3c(Cl)cccc3Cl)cccc2c1C(C)(C)O
inactive: [1]

OC12N=C(c3ccccc3)SC1Cc1cc(Cl)ccc12 (stereo unspecified)
inactive: [2] | [3]
active: [1] 3.82 µM | [20] 86.5 µM

Cc1ccc(C(C)C)cc1
inactive: [1]

CC(C)(C)c1cc(/C=C2\SC(N)=NC2=O)cc(C(C)(C)C)c1O
active: [20] 19.9 µM
inactive: [1] | [2]

c1ccc2ccccc2c1
inactive: [1] | [4] | [5] | [6] | [7] | [8] | [9] | [10] | [11] | [12] | [13] | [14] | [15] | [16] | [18] | [19]

O=C(O)Cn1c(=O)n(Cc2ccc(Br)cc2F)c(=O)c2ccc(Cl)cc21
active: [1] 53.2 µM

CCCCCCCCN(C)CCCCCCCC
inactive: [1]

CC/C(=C(/CC)c1ccc(O)cc1)c1ccc(O)cc1
inactive: [4] | [6] | [7] | [8] | [9] | [13] | [2] | [17]
active: [5] 9.74 µM | [10] 0.077 µM | [11] 11.3 µM | [12] 15 µM | [14] 5.65 µM | [15] 3.87 µM | [16] 19.5 µM | [18] 0.864 µM | [19] 5.98 µM
